The values below come from PubChem BioAssay (NCI).

Compounds without any hit were thinned out: in the full panel of roughly 83,000, 20% have a hit.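 Treatment: one concentration, 48 hours, 96-well format. Scoring: percent growth, with anything below 10 considered active.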 Values without a mark were called inactive. The source made the active and inactive calls.

Common to all, as to experiment: NCI-60 one-dose screen, 48 h (100 = growth as untreated, 0 = no growth, -100 = all killed)
Holding throughout (conditions): 10 µM unless noted

In test [1] the test system is DU-145 prostate.
Test [2] has as its system K-562 leukemia.
Test [3] concerns MALME-3M melanoma.
Test [4] deals with MDA-MB-231 breast.
Test [5] concerns RXF 393 renal.
For test [6], the system named is SF-268 CNS.
Test [7] has as its system SF-295 CNS.
In test [8] the test system is SF-539 CNS.
Test [9] concerns UACC-257 melanoma.
Test [10] relates to M14 melanoma.

In the case of `COCCOC(=O)COc1ccc(OC)cc1`, the growth in test [1] was 103%; in test [2] it was 104%; in test [3], 97%; in [4] it was 98.1%; in [5] it was 104%; in [6], 102%. Also, the growth is 99.5% in test [7], 104% in test [8], 96.3% in test [9] and 105% in test [10].
With `C[C@@H]1C(=O)[C@@H]2C[C@@H](O)[C@@H](O)C[C@]2(C)[C@H]2CC[C@@]3(C)C(=C12)CC[C@@H]3[C@@](C)(O)[C@H](O)CCC(C)(C)O`, the growth was 99.2% in [1]; 94.9% in [2]; 103% in [3]; 107% in test [4]; 116% in test [5]; 98.2% in test [6]. For the same compound, the growth was 108% in [7], 103% in test [8], -10.5% (active) in test [9] and 105% in test [10].
Take `O=C(Nc1nccs1)c1noc2ccccc12`: the growth is 107% in [1]; 87.7% in test [2]; 96.8% in test [3]; 91.3% in [4]; 110% in test [5]; 103% in test [6]. Moreover, the growth is 101% in [7], 95.6% in [8], 90.6% in test [9] and 96% in test [10].
With `O=c1c2ccccc2oc2ccc(OCCCCCN3CCCCCC3)cc12`, the growth in [1] was 94.1%; in test [2], 21.3%; in test [3], 40.2%; in [4], 77.6%; in [5], 58.6%; in [6], 79%. The growth in test [7] was 87.8%; in [8], 79.4%; in [9] it was 2.91% (active); in [10], 31.5%.
`COc1cc(F)c(-c2nc3c(C)cccc3n2Cc2c(F)cccc2F)c(F)c1`: the growth in [1] was 108%; in test [2], 76.2%; in test [3] it was 79.5%; in [4] it was 89.2%; in test [5], 97.8%; in test [6], 84.3%. Further, the growth in test [7] was 79.9%; in test [8], 101%; in test [9] it was 76.2%; in test [10], 86.3%.
Consider `CN1CC=C(c2cc(NC(=O)Nc3ccc(Oc4ccnc(NC(=O)C5CC5)c4)c(F)c3)cc(C(F)(F)F)c2)CC1`, for which the growth is 9.52% (active) in [1]; -12.2% (active) in [2]; -32.5% (active) in test [3]; -11.8% (active) in test [4]; -27.4% (active) in test [5]; -1.76% (active) in test [6]. Besides, the growth is -9.64% (active) in test [7], -47.9% (active) in test [8], -0.573% (active) in test [9] and -38.3% (active) in test [10].
For `CCSc1nc(Cl)c(C#N)c(-c2ccc(F)cc2)n1`, the growth in [1] is 104%; in test [2], 37.7%; in test [3] it was 106%; in test [4], 105%; in [5], 103%; in test [6], 94.9%. For the same compound, the growth in test [7] was 97.7%; in [8], 92.7%; in test [9], 93.8%; in [10], 82.3%.
Consider `CCN(CC)c1ccc2c(c1)Oc1nc(N)c(C#N)c(N)c1C2Sc1ccc(OC)cc1` (stereo not given), for which the growth was -0.338% (active) in test [1]; 13.5% in [2]; 1.4% (active) in test [3]; -0.581% (active) in test [4]; -0.0562% (active) in test [5]; 16.5% in test [6]. In addition, the growth was 29.1% in test [7], -34.6% (active) in [8], 92.1% in test [9] and -16.2% (active) in test [10].
Consider `CC(=O)c1cnc(-c2ccccc2)nc1CBr`, for which the growth in test [1] was 70.9%; in [2], 3.21% (active); in test [3], 55.8%; in test [4], 66.4%; in [5] it was 60%; in test [6], 84.8%. Besides, the growth in [7] is 97.8%; in test [8] it was 91.6%; in [9] it was 95.3%; in [10] it was 69.8%.
For the compound `O=C1NN(c2ccccc2)C(c2ccc3c(c2)OCO3)N2CCC[C@@H]12` (stereo not given in full), the growth was 101% in test [1]; 93.8% in [2]; 94.9% in [3]; 105% in test [4]; 117% in test [5]; 94% in test [6]. In addition, the growth in test [7] was 103%; in [8] it was 111%; in test [9] it was 99.2%; in test [10] it was 96.6%.
On to `O=C(N/N=C/C[C@@H]1[C@@H](/C=C/[C@@H](O)COc2cccc(Cl)c2)[C@H](O)C[C@@H]1O)c1ccncc1`, for which the growth was 108% in [1]; 95.9% in [2]; 98.1% in [3]; 101% in [4]; 105% in test [5]; 103% in test [6]. Further, the growth was 99.5% in [7], 104% in test [8], 77.5% in test [9] and 99.6% in test [10].
Take `C=C1C(=O)O[C@H]2[C@H]1CC/C(COC(=O)Nc1nc3ccccc3[nH]1)=C\CC[C@@]1(C)O[C@@H]21`: the growth in test [1] was 36.3%; in test [2], 13.5%; in test [3], 48.6%; in [4] it was 66.1%; in [5] it was 30.6%; in test [6], 94.3%. The growth in test [7] was 107%; in test [8] it was 61.1%; in [9], 76.2%; in [10] it was 46.4%.
For `CCCn1c(N)c(C(N)=O)sc1=S`, the growth in test [1] is 117%; in [2], 119%; in [3], 105%; in [4] it was 99.8%; in test [5], 125%; in [6], 97.2%. In addition, the growth in test [7] is 115%; in test [8], 109%; in test [9] it was 109%; in [10], 103%.
As to `O=C(Nc1nc(-c2ccccc2)cs1)c1cc(-c2ccc(Br)cc2)nc2ccccc12`, the growth is 68.7% in test [1]; 24.3% in [2]; 112% in [3]; 57.8% in test [4]; 65.7% in [5]; 53.8% in [6]. For the same compound, the growth in [7] is 49.9%; in [8], 63%; in test [9], 56%; in test [10], 75.3%.
Regarding `COc1ccc(-c2nc(C#N)c(NCC(c3ccco3)N3CCCC3)o2)cc1` (stereo not given), the growth in test [1] is 49.2%; in test [2] it was 20.6%; in test [3], 51.2%; in test [4] it was 77.8%; in test [5] it was 14.8%; in test [6], 52.3%. Further, the growth in test [7] was 24.2%; in test [8], 23.7%; in [9], 55.2%; in test [10], 12.6%.
With `C=C1C(=O)O[C@H]2[C@H]1CC/C(COC(=O)CCC(=O)OC/C1=C/CC[C@@]3(C)O[C@H]3[C@H]3OC(=O)C(=C)[C@@H]3CC1)=C\CC[C@@]1(C)O[C@@H]21`, the growth in test [1] was 18.7%; in [2], 3.55% (active); in test [3] it was -5.56% (active); in test [4] it was -0.376% (active); in test [5], -71.4% (active); in test [6] it was 78.8%. The growth in [7] was 98.4%; in test [8], 16.6%; in test [9] it was 21.4%; in [10], 1.21% (active).
As for `CCOC(=O)NCCc1nc2c([nH]1)c(=O)n(C)c(=O)n2C`, the growth in test [1] is 107%; in test [2], 119%; in test [3], 99.2%; in [4], 105%; in [5] it was 113%; in [6], 98.5%. Moreover, the growth in [7] is 103%; in test [8], 105%; in test [9], 113%; in test [10], 88.8%.
`CCOC(=O)c1sc(/N=C2\NC(=O)/C(=C/c3ccc(N4CCN(C)CC4)cc3)S2)nc1C`: the growth in test [1] was 97.3%; in [2], 95.2%; in test [3], 99.7%; in test [4] it was 112%; in test [5], 112%; in [6], 97.3%. Also, the growth in [7] is 102%; in test [8], 100%; in test [9], 110%; in test [10] it was 108%.
Consider `S=C(Nc1ccc(Cl)cc1)c1ccccn1`, for which the growth in test [1] is 105%; in [2], 90%; in test [3], 85.2%; in test [4], 93.1%; in [5], 97.8%; in test [6], 96.5%. The growth in [7] was 91.4%; in test [8] it was 102%; in [9], 91.1%; in [10], 103%.
Turning to `NS(=O)(=O)c1ccc(N2Cc3cc(Cl)ccc3OC3=C2C(=O)N(CC2CCCCC2)C3=O)cc1`, the growth in test [1] is -94% (active); in test [2], -38% (active); in test [3] it was -77% (active); in [4] it was -74.5% (active); in [5], -89.7% (active); in test [6], -83.9% (active). The growth in [7] was -19.3% (active); in test [8], -99.4% (active); in [9], -79% (active); in [10], -67.7% (active).
Take `CN1C(=O)c2cc(Cl)nc3c(NC(=O)c4cccc(Cl)c4)c(Cl)c(NC(=O)c4cccc(Cl)c4)c1c23`: the growth in test [1] was 4.2% (active); in test [2] it was -43.3% (active); in test [3], -56.1% (active); in test [4], -40.2% (active); in [5], -88.9% (active); in test [6] it was 3.08% (active). In addition, the growth in [7] was 88.1%; in test [8], 9.56% (active); in test [9], -49.3% (active); in [10], -21.1% (active).
As to `NC[C@@H]1CCN(c2cc3c(cc2F)c(=O)n(N)c(=O)n3Cc2ccc(-c3ccccc3)cc2)C1`, the growth in test [1] was 102%; in test [2] it was -44% (active); in [3] it was 121%; in test [4] it was 89.7%; in test [5] it was 74.7%; in test [6], 83.1%. Moreover, the growth was 96.5% in [7], 90% in test [8], 112% in [9] and 68.8% in test [10].
Turning to `Cc1ccc(SC2c3ccc(C)cc3Oc3nc(N)c(C#N)c(N)c32)cc1` (stereo not given), the growth was 92.6% in test [1]; 4.29% (active) in test [2]; 31.9% in test [3]; 69.9% in [4]; 53.9% in [5]; 82.8% in test [6]. For the same compound, the growth in [7] is 103%; in test [8] it was 90.5%; in test [9] it was 94.6%; in test [10], 94.9%.
With `COc1c(O)cc2oc3cc(O[C@@H]4OC(C)[C@@H](O)[C@H](O)C4O)c(CC=C(C)C)c(O)c3c(=O)c2c1CC=C(C)C` (stereo not given in full), the growth in test [1] is 103%; in [2], 74.3%; in [3] it was 103%; in [4], 89.5%; in [5], 103%; in test [6], 92.7%. The growth is 93.3% in test [7], 99% in test [8], 104% in test [9] and 99.8% in [10].
Regarding `CSc1cccc(NC(=O)Nc2nc3c(C)cccc3s2)c1`, the growth in test [1] is 114%; in test [2], 89.8%; in [3], 93.5%; in [4], 116%; in test [5], 104%; in [6], 104%. Besides, the growth is 97.3% in test [7], 89.3% in test [8], 98.7% in [9] and 98% in test [10].
In the case of `O=C(NCc1ccccc1)c1ccc2c(c1)NC(=O)[C@@H]1CCCN21`, the growth was 99.7% in test [1]; 106% in [2]; 92.2% in test [3]; 103% in [4]; 109% in test [5]; 95.6% in test [6]. The growth in [7] was 98.7%; in test [8], 105%; in [9], 104%; in test [10], 95.8%.
